Drawing on PubChem BioAssay (Tox21), this text covers Potency for eight compounds.

Records with an inconclusive call do not appear. The source made the active and inactive calls. Unless noted, calls follow the shape of the full dose curve.

The nature of experiment [1]: Nuclear factor erythroid 2-related factor 2/antioxidant responsive element (Nrf2/ARE) small molecule agonists: qHTS cell viability counter screen in human keratinocytes (AID 1919968; active = well fitted curve in the direction sought with a large enough effect in the repeat runs; an effect the other way counts as inactive or inconclusive; also: nearly all actives have a fitted effect of over 55% in size; also: potency is read from the fitted curve at half-maximal effect). In outline: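 Cells of the KeratinoSens line were plated at 1,500 per well and left for 5 h before compound transfer from DMSO stocks. After a 23 h incubation (37 C, 5% CO2), CellTiter-Fluor was added. Signal was taken as fluorescence intensity 1 h later.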
On the technique in general: In qHTS, concentration-response curves come from the screen itself.

Experiment [2] in a line: Nuclear factor erythroid 2-related factor 2/antioxidant responsive element (Nrf2/ARE) small molecule agonists: luciferase reporter gene qHTS assay in human keratinocytes (AID 1919969). Also: nearly all actives have a fitted effect of over 35% in size. Also: potency is read from the fitted curve at half-maximal effect. Background: A reporter such as luciferase makes a cellular process visible.
In experiment [3] the target is Gonadotropin-releasing hormone receptor (Homo sapiens) (UniProt P30968). Briefly: Human gonadotropin-releasing hormone receptor (GnRHR) small molecule agonists, calcium flux assay in GnRHR-HEK293 cells (AID 1920063). Also: nearly all actives have a fitted effect of over 35% in size. The method, boiled down:
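Compounds dissolved in DMSO are pin-transferred onto dye-loaded GnRHR-HEK293 cells, which were seeded 18 h before at 37 C/5% CO2. Calcium signal is read as fluorescence intensity at 1 s intervals for 3 min.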
For orientation: Calcium assays in cells follow changes in intracellular calcium, usually with a dye or a luminescent sensor.

The target in experiment [4] is KiSS-1 receptor (Homo sapiens) (UniProt Q969F8). Briefly: Human kisspeptin (KISS1R) small molecule agonists, calcium flux assay in KISS1R-HEK293 cells (AID 1920064; active = well fitted curve in the direction sought with a large enough effect in the repeat runs; an effect the other way counts as inactive or inconclusive). The method, boiled down:
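Cell line: HEK293, stable human KISS1R. Dye loading 1 h at 37 C after 18 h culture. Read: kinetic fluorescence, 480/540 nm, 3 min at 1 s intervals.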

The nature of experiment [5]: G protein-coupled receptor (GPCR) small molecule agonists, calcium flux assay: HEK293 wild type cell line counter screen (AID 1920065). The method, boiled down:
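Tox21 10K compounds, 15 concentrations each in triplicate, pin-transferred in DMSO onto dye-loaded cells; kinetic read at 480/540 nm for 3 min, 1 s intervals.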

The nature of experiment [6]: p53 small molecule agonists, cell-based qHTS assay with rat liver microsomes (AID 1963578). The method, boiled down: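 p53RE-bla cells, 4,000/well, pre-incubated 5 h, then given compounds plus rat liver microsomes (0.5 mg/mL final) and NADPH (0.5 mg/mL final). Incubation 16 h at 37 C; beta-lactamase reporter read by LiveBLAzer fluorescence after 2 h at room temperature.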

A short description of experiment [7]: p53 small molecule agonists, cell-based qHTS assay with human liver microsomes: qHTS cell viability counter screen (AID 1963579). Also: nearly all actives have a fitted effect of over 45% in size. The method, boiled down: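 p53RE-bla cells, 4,000/well, dosed 5 hours after plating, with human liver microsomes (0.5 mg/mL final) plus NADPH (0.5 mg/mL final), 16 hours at 37 C. Viability read as CellTiter-Glo luminescence after 30 min at room temperature.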

The nature of experiment [8]: p53 small molecule agonists, cell-based qHTS assay with rat liver microsomes: qHTS cell viability counter screen (AID 1963580). Also: nearly all actives have a fitted effect of over 45% in size. The method, boiled down:
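After the beta-lactamase ratio was read, CellTiter-Glo was added to the same wells and luminescence measured at 30 min; cells had been treated 16 h at 37 C with compounds, rat liver microsomes and NADPH (0.5 mg/mL final each).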

Experiment [9] is described as follows: p53 small molecule agonists, cell-based qHTS assay: qHTS cell viability counter screen (AID 1963581). Also: nearly all actives have a fitted effect of over 45% in size. In outline: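 ATP content measured by luminescence in HCT-116 p53RE-bla cells treated 16 h at 37 C, same wells as the reporter screen.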
The nature of experiment [10]: p53 small molecule agonists, cell-based qHTS assay (AID 1963582; active = well fitted activation curve with a large enough effect in the signal ratio in the repeat runs, not every such curve was filed as active; the % refers to the signal ratio; also: potency is read from the fitted curve at half-maximal effect). The method, boiled down: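 16 h compound exposure (37 C) of p53 response element–bla cells, preceded by 5 h recovery at 37 C/5% CO2; read-out via LiveBLAzer B/G FRET substrate, 2 h RT, fluorescence intensity.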
The target in experiment [11] is 5-hydroxytryptamine receptor 2A (Homo sapiens) (UniProt P28223). As to the kind of experiment: 5-hydroxytryptamine receptor 2A (HTR2A) small molecule agonists, cell-based qHTS assay (AID 1963587). Also: nearly all actives have a fitted effect of over 30% in size. In outline:
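CHO cells stably expressing human HTR2A, plated 18 h, loaded with calcium dye 1 h at 37 C. Agonist mode: compounds added and intracellular calcium fluorescence recorded kinetically for 2 min at 1 sec intervals.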

Experiment [12] deals with Muscarinic acetylcholine receptor M1 (Homo sapiens) (UniProt P11229). As to the kind of experiment: Cholinergic receptor muscarinic 1 (CHRM1) small molecule agonists, cell-based qHTS assay (AID 1963589). Also: nearly all actives have a fitted effect of over 35% in size. The method, boiled down: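 Homogeneous fluorescence calcium flux, agonist mode. Human M1-expressing CHO cells; compound dosed at 15 concentrations, three independent runs; signal sampled every 1 sec.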
Chain of Muscarinic acetylcholine receptor M1 (Homo sapiens) (P11229 whole entry, looked up): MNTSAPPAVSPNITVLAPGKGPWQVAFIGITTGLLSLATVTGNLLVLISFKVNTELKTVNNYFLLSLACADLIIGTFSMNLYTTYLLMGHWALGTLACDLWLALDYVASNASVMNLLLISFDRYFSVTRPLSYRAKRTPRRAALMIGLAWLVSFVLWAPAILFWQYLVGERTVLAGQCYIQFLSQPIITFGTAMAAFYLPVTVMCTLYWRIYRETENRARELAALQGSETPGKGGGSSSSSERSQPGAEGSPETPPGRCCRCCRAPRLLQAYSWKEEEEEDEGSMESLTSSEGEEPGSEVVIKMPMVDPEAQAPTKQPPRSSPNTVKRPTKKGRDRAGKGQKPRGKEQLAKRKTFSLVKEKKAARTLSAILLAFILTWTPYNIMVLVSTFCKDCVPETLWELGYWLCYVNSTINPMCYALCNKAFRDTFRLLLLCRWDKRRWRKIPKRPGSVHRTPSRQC

Experiment [13] can be described thus: cAMP Responsive Elements (CRE) small molecule agonists, cell-based qHTS assay (AID 1963590). In outline: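 HEK 293T cells stably bearing CRE-bla were plated at 2,000 cells per well and rested 18 h. Compounds, positive controls or DMSO were added for 3 h at 37 C. LiveBLAzer B/G substrate was then loaded for 2 h at room temperature.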
The target in experiment [14] is Beta-2 adrenergic receptor (Homo sapiens) (UniProt P07550). Briefly: Adrenergic beta2 receptor (ADRB2) small molecule antagonists, cell-based qHTS assay (AID 1963592). Also: series mostly up to about 92 µM; nearly all actives have a fitted effect of over 50% in size. The method, boiled down: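 Assay format: CHO-ADRB2 cells, 18-20hr seeding at 37C/5% CO2, then compound plus 1nM isoproterenol agonist mix for 0.5hr RT. Homogeneous time-resolved fluorescence cAMP detection after 1hr, expressed as 665/615 nm ratio.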
Chain of Beta-2 adrenergic receptor (Homo sapiens) (P07550 whole entry, looked up): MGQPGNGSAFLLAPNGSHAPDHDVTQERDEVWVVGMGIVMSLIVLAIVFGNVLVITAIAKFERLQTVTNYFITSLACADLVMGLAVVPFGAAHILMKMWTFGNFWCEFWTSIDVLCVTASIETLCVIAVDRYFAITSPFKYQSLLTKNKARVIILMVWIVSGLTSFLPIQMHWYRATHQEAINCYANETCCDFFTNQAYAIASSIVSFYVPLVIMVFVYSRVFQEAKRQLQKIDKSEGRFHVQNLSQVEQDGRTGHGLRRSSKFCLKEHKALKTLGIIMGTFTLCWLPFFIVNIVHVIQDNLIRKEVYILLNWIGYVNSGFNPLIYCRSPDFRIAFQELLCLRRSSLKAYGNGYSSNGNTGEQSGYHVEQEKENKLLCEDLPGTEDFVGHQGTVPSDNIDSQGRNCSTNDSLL

Experiment [15] deals with D(2) dopamine receptor (Homo sapiens) (UniProt P14416). Briefly: Dopamine D2 receptor (DRD2) small molecule agonists, cell-based qHTS assay (AID 1963594). Also: nearly all actives have a fitted effect of over 35% in size. In outline:
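HEK293 cells stably expressing human DRD2, pre-treated with PDE inhibitor Ro20-1724 (0.1 mM final) and compound 10 min at room temperature, then stimulated with NKH477 (200nM […]) for 30 min. cAMP read by HTRF (665/620 nm).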

For experiment [16] the target is unchanged. Briefly: Dopamine D2 receptor (DRD2) small molecule antagonists, cell-based qHTS assay (AID 1963595; active = well fitted inhibition curve with a large enough effect in the signal ratio in the repeat runs, with a control signal flat; the % refers to the signal ratio). The method, boiled down:
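Stable D2 receptor HEK293 line, 24 h after seeding. Compound preincubated 10 min, then quinpirole (12 nM) with forskolin analogue NKH477 (200 nM), 30 min, room temperature. Detection by time-resolved FRET of cAMP.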

The target in experiment [17] is 5-hydroxytryptamine receptor 2A (Homo sapiens) (UniProt P28223). As to the kind of experiment: 5-hydroxytryptamine receptor 2A (HTR2A) small molecule antagonists, cell-based qHTS assay (AID 1963586). Also: nearly all actives have a fitted effect of over 45% in size. In outline: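 CHO cells stably expressing human HTR2A were plated for 18 h at 37 C, then loaded with calcium dye for 1 h. Compounds were preincubated 5 min at room temperature before DOI (4 nM solution) was added. Kinetic fluorescence was read for 3 min.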
Chain of 5-hydroxytryptamine receptor 2A (Homo sapiens) (P28223 whole entry, looked up): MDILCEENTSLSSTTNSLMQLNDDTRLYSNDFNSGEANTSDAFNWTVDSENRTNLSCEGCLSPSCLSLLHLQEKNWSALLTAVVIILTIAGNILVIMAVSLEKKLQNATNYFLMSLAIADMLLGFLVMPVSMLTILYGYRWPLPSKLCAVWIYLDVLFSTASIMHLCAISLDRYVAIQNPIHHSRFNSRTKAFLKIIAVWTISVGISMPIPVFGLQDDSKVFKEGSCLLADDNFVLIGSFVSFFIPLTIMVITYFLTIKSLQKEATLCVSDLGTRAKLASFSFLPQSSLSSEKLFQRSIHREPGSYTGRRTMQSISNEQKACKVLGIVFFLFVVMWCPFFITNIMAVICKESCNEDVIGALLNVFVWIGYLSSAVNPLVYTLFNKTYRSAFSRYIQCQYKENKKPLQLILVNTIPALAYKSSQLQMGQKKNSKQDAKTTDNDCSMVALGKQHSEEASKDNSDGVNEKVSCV

For experiment [18], the target named is Muscarinic acetylcholine receptor M1 (Homo sapiens) (UniProt P11229). Briefly: Cholinergic receptor muscarinic 1 (CHRM1) small molecule antagonists, cell-based qHTS assay (AID 1963588). Also: nearly all actives have a fitted effect of over 40% in size. The method, boiled down:
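Compounds were tested at 15 concentrations in three independent runs. Dye-loaded CHRM1-CHO cells were exposed 5 min at room temperature before stimulation by acetylcholine added at 50nM. Intracellular calcium was read kinetically on FDSS for 3 min.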

Experiment [19] is described as follows: cAMP Responsive Elements (CRE) small molecule antagonists, cell-based qHTS assay (AID 1963591; active = well fitted inhibition curve with a large enough effect in the signal ratio in the repeat runs, not every such curve was filed as active; the % refers to the signal ratio). The method, boiled down:
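First, CRE-bla HEK293T cells settled 18 h at 37 C. Next, compound and 0.25 uM final NKH477 were applied for 3 h. Last, LiveBLAzer B/G substrate was loaded for 2 h at room temperature.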

For experiment [20], the target named is Beta-2 adrenergic receptor (Homo sapiens) (UniProt P07550). As to the kind of experiment: Adrenergic beta2 receptor (ADRB2) small molecule agonists, cell-based qHTS assay (AID 1963593).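 Also: CHO cells stably overexpressing human ADRB2.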 The method, boiled down: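 CHO cells stably over-expressing ADRB2 were plated overnight at 37C, then dosed with compounds plus a stimulation mix containing 100uM IBMX and 25uM Ro-20-1724 for 0.5hr at room temperature. cAMP was measured by HTRF competition, 1hr.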

Chain of D(2) dopamine receptor (Homo sapiens) (P14416 whole entry, looked up): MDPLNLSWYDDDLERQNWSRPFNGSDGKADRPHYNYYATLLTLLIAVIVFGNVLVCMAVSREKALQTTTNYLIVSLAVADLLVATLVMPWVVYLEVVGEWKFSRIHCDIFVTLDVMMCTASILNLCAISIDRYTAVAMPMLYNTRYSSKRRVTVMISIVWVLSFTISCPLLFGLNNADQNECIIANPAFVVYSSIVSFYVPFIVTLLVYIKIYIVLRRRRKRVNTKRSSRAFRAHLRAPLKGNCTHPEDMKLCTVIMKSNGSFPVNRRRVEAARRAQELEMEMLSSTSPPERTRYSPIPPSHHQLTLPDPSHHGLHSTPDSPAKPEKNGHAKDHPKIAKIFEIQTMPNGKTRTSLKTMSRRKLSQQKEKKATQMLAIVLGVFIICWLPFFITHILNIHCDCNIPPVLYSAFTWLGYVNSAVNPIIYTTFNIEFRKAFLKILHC
Chain of KiSS-1 receptor (Homo sapiens) (Q969F8 whole entry, looked up): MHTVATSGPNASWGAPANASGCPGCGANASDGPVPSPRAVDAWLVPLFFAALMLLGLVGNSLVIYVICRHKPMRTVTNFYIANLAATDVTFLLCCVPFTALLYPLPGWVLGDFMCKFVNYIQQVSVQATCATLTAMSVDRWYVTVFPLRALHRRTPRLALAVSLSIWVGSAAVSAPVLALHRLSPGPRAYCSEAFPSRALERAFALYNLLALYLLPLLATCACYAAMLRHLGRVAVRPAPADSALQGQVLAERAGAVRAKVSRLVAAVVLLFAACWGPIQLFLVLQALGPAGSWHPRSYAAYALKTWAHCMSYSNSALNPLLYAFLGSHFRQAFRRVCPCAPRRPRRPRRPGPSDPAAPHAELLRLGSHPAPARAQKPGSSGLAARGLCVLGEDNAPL
Chain of Gonadotropin-releasing hormone receptor (Homo sapiens) (P30968 whole entry, looked up): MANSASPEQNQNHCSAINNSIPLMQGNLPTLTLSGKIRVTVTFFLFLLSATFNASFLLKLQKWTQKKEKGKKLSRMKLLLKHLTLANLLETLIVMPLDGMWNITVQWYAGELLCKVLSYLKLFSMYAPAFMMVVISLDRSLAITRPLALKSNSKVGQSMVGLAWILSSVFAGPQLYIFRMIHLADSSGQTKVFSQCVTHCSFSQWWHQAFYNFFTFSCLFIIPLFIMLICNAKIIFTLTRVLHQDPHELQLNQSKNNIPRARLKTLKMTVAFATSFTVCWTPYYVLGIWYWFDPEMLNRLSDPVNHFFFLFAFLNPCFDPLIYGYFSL

Turning to `CCSC(=O)Cl`, the Potency entry in experiment [1], in experiment [2], in experiment [3], in [4], in [5] and in experiment [6] was “inactive” in each case. Further, the Potency entry in experiment [7], in [8], in [9], in experiment [10], in experiment [11] and in experiment [12] was “inactive” in each case. Moreover, the Potency entry in experiment [13], in experiment [14], in [15] and in experiment [16] was “inactive” each time.

Turning to `OP(O)c1ccccc1`, the Potency result in experiment [1], in [2], in [3], in experiment [4], in experiment [5] and in experiment [7] was “inactive” throughout. Further, the Potency entry in [9], in experiment [10], in [17], in [11], in experiment [18] and in experiment [12] was “inactive” each time. Also, the Potency result in experiment [13], in [14] and in experiment [16] was “inactive” throughout.

In the case of `CCOP(=S)(OCC)SCS(=O)(=O)CC`, the Potency entry in experiment [1], in [2], in [3], in experiment [4], in experiment [5] and in experiment [7] was “inactive” in each case. Besides, the Potency entry in experiment [8], in experiment [10], in experiment [17], in [18], in experiment [12] and in [13] was “inactive” each time. In addition, the Potency entry in experiment [19], in experiment [14], in experiment [15] and in experiment [16] was “inactive” throughout.

For `O=C(O)COc1ccc(Cl)cc1`, the Potency entry in [1], in experiment [2], in [3], in [4], in experiment [5] and in [6] was “inactive” throughout. Also, the Potency result in experiment [7], in experiment [8], in experiment [9], in experiment [10], in experiment [11] and in experiment [12] was “inactive” each time. The Potency result in [14], in [20], in experiment [15] and in experiment [16] was “inactive” each time.

Regarding `COc1cc(C=O)cc2c1[C@H](COC(N)=O)[C@]1(OC(C)=O)ON2C[C@H]2[C@@H]1N2C(C)=O`, the Potency is 9.69 µM (active) in experiment [1] and 3.63 µM (active) in experiment [10]. Besides, the Potency result in experiment [2], in experiment [3], in experiment [4], in [5], in experiment [6] and in experiment [7] was “inactive” in each case. The Potency result in experiment [8], in experiment [9], in [17], in [11], in experiment [18] and in [12] was “inactive” throughout. Moreover, the Potency result in experiment [13], in experiment [14], in experiment [20] and in experiment [16] was “inactive” throughout.

In the case of `CC(C1CC1)C(O)(Cn1cncn1)c1ccc(Cl)cc1` (centres undefined), the Potency entry in [1], in experiment [2], in experiment [3], in [4], in experiment [5] and in [6] was “inactive” each time. The Potency result in experiment [7], in experiment [8], in experiment [9], in experiment [10], in experiment [17] and in [11] was “inactive” each time. For the same compound, the Potency result in experiment [18], in experiment [12], in [13], in [14], in [15] and in experiment [16] was “inactive” each time.

As to `Clc1ccc(-c2ccccc2)cc1`, the Potency entry in [1], in [2], in experiment [3], in experiment [4], in experiment [5] and in experiment [6] was “inactive” in each case. The Potency result in experiment [7], in experiment [8], in [9], in [10], in experiment [17] and in experiment [11] was “inactive” throughout. For the same compound, the Potency result in experiment [18], in experiment [12], in [13], in [19], in experiment [14] and in [15] was “inactive” in each case. Further, the Potency entry in experiment [16] was “inactive”.

With `CSSC`, the Potency result in [1], in experiment [3], in experiment [4], in experiment [5], in experiment [7] and in experiment [8] was “inactive” throughout. The Potency result in [10], in [17], in experiment [11], in experiment [18], in [19] and in experiment [14] was “inactive” each time. Also, the Potency result in experiment [20], in [15] and in experiment [16] was “inactive” each time. The Potency in experiment [2] was 31 µM (active).
